Test results reported in PMC11062922 (Nature Chemical Biology, 2023).
Like-named read-outs stand apart in the source and are kept apart here.

What was measured:
Set-up in all cases: species or system human, MV4-11 + K-562 + COLO205 + SK-N-BE2 + OVCAR-8
CDK9 = settings: read-out: apparent Kd, n = 1
ICK = settings: read-out: apparent Kd, n = 1
TGFBR2 = settings: read-out: apparent Kd, n = 1
ULK1 = settings: read-out: apparent Kd; compound concentrations:100 nM and 1000 nM (sheet 'Samples'); n = 1
MTOR = settings: read-out: apparent Kd, n = 1
CDC42BPB = settings: read-out: apparent Kd, n = 1
CDC42BPG = settings: read-out: apparent Kd, n = 1
CDC42BPA = settings: read-out: apparent Kd, n = 1
PRKG1 = settings: read-out: apparent Kd, n = 1
ROCK1 = settings: read-out: apparent Kd, n = 1
CDK2 = settings: read-out: apparent Kd, n = 1
PDGFRB = settings: read-out: apparent Kd, compound concentrations: 100 nM and 1000 nM (sheet 'Samples'), n = 1
JAK2 = settings: read-out: apparent Kd, compound concentrations: 100 nM and 1000 nM (sheet 'Samples'), n = 1
AXL = settings: read-out: apparent Kd; compound concentrations: 100 nM and 1000 nM (sheet 'Samples'), CATDS: 9.0934128648907098E-2; n = 1
PIK3CG = settings: read-out: apparent Kd, compound concentrations: 100 nM and 1000 nM (sheet 'Samples'), n = 1
EPHA1 = settings: read-out: apparent Kd; compound concentrations: 100 nM and 1000 nM (sheet 'Samples'), CATDS: 3.2414414086750797E-2; n = 1
[1] = compound concentrations:100 nM and 1000 nM (sheet 'Samples')

CN(C)CC(O)COc1ccc(Nc2nccc(-c3cnn4nc(N5CCOCC5)ccc34)n2)cc1 (centres unmarked) [GW767488X]
potency estimated from few doses (CDK9; [1]): 534 nM
potency estimated from few doses (ICK; [1]): 1720 nM
potency estimated from few doses (TGFBR2; [1]): 215 nM
potency estimated from few doses (ULK1): 793 nM

CNc1cc(-c2ccc3c(N)n[nH]c3c2)nc(N)n1 [GSK2224810A]
potency estimated from few doses (MTOR; [1]): 475 nM

O=C(O)C(F)(F)F.O=c1[nH]ccc2nc(N[C@@H]3CCNC3)nc(Nc3cc(Cl)cc(Cl)c3)c12 [GSK2188764A]
potency estimated from few doses (CDC42BPB; [1]): 1870 nM
potency estimated from few doses (CDC42BPG; [1]): 556 nM

Cl.Cl.NC[C@H](CC1CCCCC1)NC(=O)c1ccc(-c2ccnc3[nH]ccc23)s1.NC[C@H](CC1CCCCC1)NC(=O)c1ccc(-c2ccnc3[nH]ccc23)s1 [GSK1581428A]
potency estimated from few doses (CDC42BPA; [1]): 28.9 nM
potency estimated from few doses (CDC42BPB; [1]): 10.5 nM
potency estimated from few doses (PRKG1; [1]): 41.4 nM
potency estimated from few doses (ROCK1; [1]): 29.2 nM

Cl.Nc1nc(-c2ccc3c(c2)C(=Cc2cc(Br)c(O)c(Br)c2)C(=O)N3)cs1 [GW407323A]
potency estimated from few doses (CDK2; compound concentrations: 100 nM and 1000 nM (sheet 'Samples'), CATDS: 3.5649543484101501E-2): 720 nM

NS(=O)(=O)c1ccc(N/C=C2\C(=O)Nc3ccc4ncsc4c32)cc1 [GW297361X]
potency estimated from few doses (CDK2; compound concentrations: 100 nM and 1000 nM (sheet 'Samples'), CATDS: 7.9429171662671896E-2): 232 nM
potency estimated from few doses (CDK9; compound concentrations: 100 nM and 1000 nM (sheet 'Samples'), CATDS: 3.67324795233104E-2): 1040 nM

COc1cc[nH]c1/C=C1\C(=O)Nc2ccc([N+](=O)[O-])c(N3CC[C@@H](O)C3)c21 [RO0504985-000]
potency estimated from few doses (CDK2; compound concentrations: 100 nM and 1000 nM (sheet 'Samples'), CATDS: 3.3217097054667903E-2): 1280 nM
potency estimated from few doses (CDK9; compound concentrations: 100 nM and 1000 nM (sheet 'Samples'), CATDS: 3.1258790077652497E-2): 1620 nM
potency estimated from few doses (ICK; compound concentrations: 100 nM and 1000 nM (sheet 'Samples'), CATDS: 0.118189348894571): 47 nM
potency estimated from few doses (PDGFRB; CATDS: 3.1166812666601599E-2): 1640 nM
potency estimated from few doses (TGFBR2; compound concentrations: 100 nM and 1000 nM (sheet 'Samples'), CATDS: 3.2384825488945002E-2): 1410 nM

Cc1occc1-c1nc(N)c(OC[C@@H](N)Cc2c[nH]c3ccccc23)cc1-c1cc2c(C)n[nH]c2cn1 [GSK1660450B]
potency estimated from few doses (CDC42BPA; [1]): 34.6 nM
potency estimated from few doses (CDC42BPB; [1]): 106 nM
potency estimated from few doses (CDC42BPG; [1]): 65.4 nM

COc1cc[nH]c1/C=C1\C(=O)Nc2ccc(F)c(C#C[C@@H](O)[C@@H](N)[C@@H](C)O)c21 [RO0283120-000]
potency estimated from few doses (CDK9; [1]): 1130 nM
potency estimated from few doses (TGFBR2; [1]): 1600 nM

NS(=O)(=O)c1ccc(NC=C2C(=O)Nc3ccc4ncsc4c32)cc1 [GW589933X]
potency estimated from few doses (CDK2; compound concentrations: 100 nM and 1000 nM (sheet 'Samples'), CATDS: 6.9687110689249002E-2): 65.8 nM
potency estimated from few doses (CDK9; compound concentrations: 100 nM and 1000 nM (sheet 'Samples'), CATDS: 2.7445436907685701E-2): 414 nM
potency estimated from few doses (ICK; compound concentrations: 100 nM and 1000 nM (sheet 'Samples'), CATDS: 1.95269690039667E-2): 1050 nM
potency estimated from few doses (PDGFRB; CATDS: 2.1122847549312301E-2): 826 nM

Cl.Cl.NCC(NC(=O)c1cc(-c2ccnc3[nH]ccc23)cs1)c1ccccc1.NCC(NC(=O)c1cc(-c2ccnc3[nH]ccc23)cs1)c1ccccc1 (centres unmarked) [GSK1229959A]
potency estimated from few doses (CDC42BPA; compound concentrations: 100 nM and 1000 nM (sheet 'Samples'), CATDS: 7.2504197887005906E-2): 15.3 nM
potency estimated from few doses (CDC42BPB; compound concentrations: 100 nM and 1000 nM (sheet 'Samples'), CATDS: 9.85023329891931E-2): 8.96 nM
potency estimated from few doses (CDC42BPG; compound concentrations: 100 nM and 1000 nM (sheet 'Samples'), CATDS: 9.9615433098280207E-2): 8.8 nM
potency estimated from few doses (CDK9; compound concentrations: 100 nM and 1000 nM (sheet 'Samples'), CATDS: 1.9893156316103101E-2): 801 nM
potency estimated from few doses (JAK2; CATDS: 1.8350594186084E-2): 1230 nM
potency estimated from few doses (PRKG1; compound concentrations: 100 nM and 1000 nM (sheet 'Samples'), CATDS: 9.38640843647673E-2): 9.7 nM
potency estimated from few doses (ROCK1; compound concentrations: 100 nM and 1000 nM (sheet 'Samples'), CATDS: 0.109953475811368): 7.53 nM

Cl.Cl.NCC(NCc1ccc(-c2ccnc3[nH]ccc23)s1)c1ccccc1.NCC(NCc1ccc(-c2ccnc3[nH]ccc23)s1)c1ccccc1 (centres unmarked) [GSK1321565A]
potency estimated from few doses (PRKG1; [1]): 1060 nM

Cc1cc(NC(=O)c2cccc(NC(=O)/C=C/CN(C)C)c2)ccc1Nc1nccc(-c2cccnc2)n1 [JNK-IN-7]
potency estimated from few doses (ICK; [1]): 1290 nM

O=C1N=C(NCc2ccccc2Br)S/C1=C\c1ccc2ncccc2c1 [RO4506918-000]
potency estimated from few doses (CDC42BPG; compound concentrations: 100 nM and 1000 nM (sheet 'Samples'), CATDS: 7.9298685313138301E-2): 1370 nM

COc1cc2ncn(-c3cc(OCc4ccccc4S(C)(=O)=O)c(C#N)s3)c2cc1OC [GSK319347A]
potency estimated from few doses (AXL): 1240 nM

NS(=O)(=O)c1ccc(N/N=C2\C(=O)Nc3ccc4ncccc4c32)cc1 [GW305178X]
potency estimated from few doses (CDK2; compound concentrations: 100 nM and 1000 nM (sheet 'Samples'), CATDS: 0.10178285521581799): 134 nM
potency estimated from few doses (CDK9; compound concentrations: 100 nM and 1000 nM (sheet 'Samples'), CATDS: 4.6560668202509002E-2): 1210 nM

CN[C@H](C#Cc1c(F)ccc2c1/C(=C/c1[nH]ccc1OC)C(=O)N2)CO.Cl [RO0283049-001]
potency estimated from few doses (CDK2; compound concentrations: 100 nM and 1000 nM (sheet 'Samples'), CATDS: 2.1826327845386101E-2): 1310 nM

Cn1cc(C2=C(c3ccc(OC[C@@H](O)CO)cc3)C(=O)NC2=O)c2ccccc21 [RO3208546-000]
potency estimated from few doses (MTOR; compound concentrations: 100 nM and 1000 nM (sheet 'Samples'), CATDS: 4.7243035246753197E-2): 730 nM

CC(C)N1CC(=O)N(C)c2cnc(Nc3cccc(S(=O)(=O)CCN4CCOCC4)c3)nc21 [BI00009348]
potency estimated from few doses (PIK3CG; CATDS: 0.22323444695651501): 109 nM

CCn1c(-c2nonc2N)nc2cncc(C(=O)N3CC[C@H](N)C3)c21.Cl [SB-772077-B]
potency estimated from few doses (CDC42BPA; [1]): 1170 nM
potency estimated from few doses (CDC42BPB; [1]): 932 nM
potency estimated from few doses (PRKG1; [1]): 95.9 nM

O=C1N=C(N[C@H](CO)c2ccccc2)S/C1=C\c1ccc2ncccc2c1 [RO4554339-000]
potency estimated from few doses (CDC42BPA; compound concentrations: 100 nM and 1000 nM (sheet 'Samples'), CATDS: 8.0851127030257999E-2): 2180 nM

NS(=O)(=O)c1ccc(N/N=C2\C(=O)Nc3ccc(-c4cnco4)cc32)cc1 [GW276655_KCGS]
potency estimated from few doses (CDK2; [1]): 983 nM
potency estimated from few doses (ICK; [1]): 1770 nM

CC(C)(CO)CNC(=O)c1ccc2c(c1)/C(=N/Nc1ccc(S(N)(=O)=O)cc1)C(=O)N2 [GW301784X]
potency estimated from few doses (CDK2; [1]): 87.1 nM
potency estimated from few doses (ICK; [1]): 1680 nM
potency estimated from few doses (TGFBR2; [1]): 822 nM

CCn1c(-c2nonc2N)nc2cncc(Br)c21 [SB-738004]
potency estimated from few doses (CDC42BPA; [1]): 2130 nM
potency estimated from few doses (CDC42BPB; [1]): 1970 nM
potency estimated from few doses (CDK9; [1]): 1120 nM
potency estimated from few doses (ROCK1; [1]): 181 nM

CNCC1CCn2c(c(C3=C(c4cn(C)c5ccccc45)C(=O)NC3=O)c3ccccc32)C1 (centres unmarked) [RO0318676-000]
potency estimated from few doses (CDK2; compound concentrations: 100 nM and 1000 nM (sheet 'Samples'), CATDS: 2.9072745389082302E-2): 1540 nM

NS(=O)(=O)c1cccc(-c2ccc3c(NC(=O)C4CC4)n[nH]c3c2)c1 [SB-741905]
potency estimated from few doses (MTOR; compound concentrations: 100 nM and 1000 nM (sheet 'Samples'), CATDS: 0.166958544620607): 626 nM

O=C1N=C(NCCc2ccccc2Cl)S/C1=C\c1ccc2ncccc2c1 [RO4498484-000]
potency estimated from few doses (CDC42BPA; compound concentrations: 100 nM and 1000 nM (sheet 'Samples'), CATDS: 5.5434431749678797E-2): 2450 nM

CCC(CC)(CC)n1cnc2c(N)ncnc21 [SKF-97620]
potency estimated from few doses (EPHA1): 828 nM
potency estimated from few doses (MTOR; compound concentrations: 100 nM and 1000 nM (sheet 'Samples'), CATDS: 6.0851943016667201E-2): 220 nM
potency estimated from few doses (PIK3CG; CATDS: 3.56480592193908E-2): 658 nM
potency estimated from few doses (ROCK1; compound concentrations: 100 nM and 1000 nM (sheet 'Samples'), CATDS: 2.49048423205754E-2): 1780 nM

COc1ccccc1CNC1=NC(=O)/C(=C/c2ccc3ncccc3c2)S1 [RO4503315-000]
potency estimated from few doses (JAK2; CATDS: 8.0204348967342395E-2): 755 nM
